The values below come from PubChem BioAssay (NCI).

Compounds without any hit were thinned out: in the full panel of roughly 83,000, 20% have a hit.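 How to read the values: 0–100, growth inhibition (40 = 60% inhibited); 0, no net growth; -100 to 0, cell death (-40 = 40% of starting cells died; -100 = all dead).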 Unmarked numbers belong to inactive results. Calls of active or inactive are those of the source. How the source made its calls: active means growth percent below 10; inactive means the rest.

Some test systems named below: T-47D breast; BT-549 breast; MDA-MB-435 melanoma; SW-620 colon; MCF7 breast; HCT-116 colon; HCC-2998 colon; KM12 colon.
What all share (test): NCI-60 one-dose screen, 48 h (100 = growth as untreated, 0 = no growth, -100 = all killed)
Holding throughout (conditions): 10 µM unless noted

As to `CC(C)C1C2=C(NCCN1C(=O)Cc1ccccc1)C(C)(C)N(Cc1ccccc1)C2=O` (stereo not drawn), the growth in the test with T-47D breast was 91.8%; in the test with BT-549 breast, 99.7%; with MDA-MB-435 melanoma it was 99.2%; in the test with SW-620 colon, 92.5%; in the test on MCF7 breast, 95.3%; in the test with HCT-116 colon, 91.7%. The growth in the test on HCC-2998 colon was 101%; in the test on KM12 colon, 107%.

As for `CNC(=O)NCC1OC(n2cnc3c(NC(=O)Nc4ccccc4)ncnc32)C(O[Si](C)(C)C(C)(C)C)C1O[Si](C)(C)C(C)(C)C` (stereo not drawn), the growth in the test on T-47D breast is 13.6%; with BT-549 breast it was 39.7%; in the test on MDA-MB-435 melanoma, 25.9%; with SW-620 colon, 36.4%; with MCF7 breast, 0.294% (active); in the test on HCT-116 colon, 0.332% (active). For the same compound, the growth was -1.37% (active) in the test on HCC-2998 colon and -3.66% (active) in the test with KM12 colon.

`O=C1C(=O)c2c(nc3ncccn23)-c2ccccc21`: the growth in the test on T-47D breast was -48.5% (active); in the test on BT-549 breast, -94% (active); in the test with MDA-MB-435 melanoma it was -93.8% (active); with SW-620 colon it was -60.6% (active); in the test with MCF7 breast, -53.8% (active); in the test with HCT-116 colon, -79% (active). Also, the growth in the test with HCC-2998 colon is -92.7% (active); in the test with KM12 colon it was -62.6% (active).

Turning to `O=C1OC(=O)C2C1CC=CC2c1ccccc1` (stereo not drawn), the growth in the test on T-47D breast is 91.5%; with BT-549 breast, 93.1%; in the test on MDA-MB-435 melanoma, 102%; in the test with SW-620 colon, 86.7%; with MCF7 breast, 89%; in the test on HCT-116 colon, 97.3%. For the same compound, the growth is 79.9% in the test with HCC-2998 colon and 84.8% with KM12 colon.

In the case of `CCCCOc1ccc(/C=N/Nc2cc(C)nc3ccc(Cl)cc23)cc1`, the growth in the test on T-47D breast was 21.5%; in the test on BT-549 breast it was 96.6%; in the test on MDA-MB-435 melanoma, -85.2% (active); in the test on SW-620 colon, -58.3% (active); in the test with MCF7 breast, -70.8% (active); in the test with HCT-116 colon, -68% (active). Further, the figures for the growth in the test with HCC-2998 colon and with KM12 colon were -71.1% (active) and -76.6% (active), respectively.

For the compound `Cn1c(COC(=O)NCCn2ccnc2)nc2c(N3CCOCC3)nc(-c3ccccc3)nc21`, the growth was -36.1% (active) in the test with T-47D breast; -78.2% (active) with BT-549 breast; -91.2% (active) with MDA-MB-435 melanoma; -68.8% (active) with SW-620 colon; -67% (active) in the test on MCF7 breast; -74.6% (active) in the test with HCT-116 colon. Further, the growth is -82.1% (active) with HCC-2998 colon and -69.3% (active) in the test with KM12 colon.

Consider `CCCCCCOc1ccc(C(=N)N(CCCC)CCCC)c2ccccc12`, for which the growth in the test with T-47D breast was -65.5% (active); with BT-549 breast it was -94.6% (active); in the test with MDA-MB-435 melanoma, -89.5% (active); in the test on SW-620 colon it was -61.3% (active); in the test on MCF7 breast, -74.8% (active); with HCT-116 colon it was -99.2% (active). Moreover, the values for the growth in the test on HCC-2998 colon and in the test on KM12 colon were -98% (active) and -90.3% (active), respectively.

Take `Fc1ccc2nc3c(cc2c1)CSc1nnc(-c2ccc[nH]c2=S)n1N3`: the growth in the test on T-47D breast is 84.1%; in the test on BT-549 breast, 97.7%; in the test on MDA-MB-435 melanoma, 103%; in the test on SW-620 colon, 93.5%; with MCF7 breast, 98.7%; in the test with HCT-116 colon, 92.7%. Further, the growth in the test on HCC-2998 colon is 103%; in the test on KM12 colon, 106%.

Take `CC(=O)NCCCS(=O)(=O)O`: the growth with T-47D breast was 102%; in the test on BT-549 breast, 110%; in the test with MDA-MB-435 melanoma, 99.9%; with SW-620 colon, 90.9%; in the test on MCF7 breast, 101%; in the test with HCT-116 colon it was 98.5%. The growth in the test on HCC-2998 colon and in the test with KM12 colon was 102% in each case.

Consider `COc1cc(/C=C/C(=O)c2ccc(Nc3ncnc4ccccc34)cc2)cc(OC)c1`, for which the growth in the test on T-47D breast was 117%; in the test on BT-549 breast, 26.9%; in the test on MDA-MB-435 melanoma it was -39.2% (active); with SW-620 colon, -66.1% (active); with MCF7 breast, 0.628% (active); with HCT-116 colon, -87.3% (active). Besides, the growth with HCC-2998 colon was -37.6% (active); with KM12 colon, -49.8% (active).

With `O=S(=O)(O)c1cc(O)c2c(N=Nc3ccc(Nc4ccccc4)c4c(S(=O)(=O)O)cccc34)cc(S(=O)(=O)O)cc2c1`, the growth in the test with T-47D breast is 100%; with BT-549 breast, 100%; in the test with MDA-MB-435 melanoma, 115%; in the test with SW-620 colon, 103%; in the test on MCF7 breast, 105%; in the test with HCT-116 colon it was 105%. Further, the figures for the growth in the test with HCC-2998 colon and in the test on KM12 colon were 102% and 101%, respectively.

Turning to `Cc1c2c(cc[n+]1Cc1ccc(F)cc1)c1ccc(OCc3cccc(F)c3)cc1n2Cc1cccc(F)c1`, the growth was -75.8% (active) with T-47D breast; -88.3% (active) in the test on BT-549 breast; -91.8% (active) with MDA-MB-435 melanoma; -87.6% (active) in the test on SW-620 colon; -76.7% (active) in the test on MCF7 breast; -92.1% (active) in the test on HCT-116 colon. Besides, the growth in the test on HCC-2998 colon was -92.5% (active); with KM12 colon it was -98.8% (active).

For `COc1ccc(-c2nc(N/N=C/c3c[nH]c4ccccc34)nc(N3CCOCC3)c2C#N)cc1`, the growth in the test on T-47D breast was 94.9%; in the test with BT-549 breast, 97%; with MDA-MB-435 melanoma, 108%; with SW-620 colon it was 72.6%; in the test on MCF7 breast, 80.2%; in the test on HCT-116 colon, 59.8%. Further, the growth was 100% with HCC-2998 colon and 83.9% with KM12 colon.

`C=C1C(=O)O[C@H]2[C@H]1CC/C(COC(=O)CCCCCC(=O)OC/C1=C/CC[C@@]3(C)O[C@H]3[C@H]3OC(=O)C(=C)[C@@H]3CC1)=C\CC[C@@]1(C)O[C@@H]21`: the growth in the test on T-47D breast is 1.26% (active); in the test with BT-549 breast, 35.7%; in the test with MDA-MB-435 melanoma it was 30.8%; in the test on SW-620 colon, 8.05% (active); with MCF7 breast, 12.8%; with HCT-116 colon it was -37.3% (active). Besides, the values for the growth with HCC-2998 colon and in the test with KM12 colon were 84.5% and 62.8%, respectively.

Consider `FC(F)(F)c1cccc(Oc2ccc(Nc3ncnc4ccc(OCCCN5CCOCC5)cc34)cc2Cl)c1`, for which the growth was 32.7% in the test with T-47D breast; 78.9% with BT-549 breast; 43.2% in the test with MDA-MB-435 melanoma; 31.7% with SW-620 colon; 28.7% with MCF7 breast; 28% in the test on HCT-116 colon. Besides, the growth was 29.3% in the test with HCC-2998 colon and 17.1% in the test on KM12 colon.

In the case of `COc1ccc(-c2nc3sccn3c2/C=C/C(=O)c2cc(OC)c(OC)c(OC)c2)cc1`, the growth in the test with T-47D breast was 30.5%; in the test with BT-549 breast, 46.9%; in the test with MDA-MB-435 melanoma, 29.8%; with SW-620 colon, 72.5%; with MCF7 breast it was 17.2%; in the test with HCT-116 colon it was 42%. In addition, the growth was 71.2% in the test on HCC-2998 colon and 35.8% in the test with KM12 colon.
